{
  "source": "PubChem BioAssay AID1489",
  "about": "(National Center for Advancing Translational Sciences (NCATS), 2009)",
  "target": "Neuropeptide S receptor (Homo sapiens) (UniProt Q6W5P4)",
  "sequence (Q6W5P4 whole entry, looked up)": "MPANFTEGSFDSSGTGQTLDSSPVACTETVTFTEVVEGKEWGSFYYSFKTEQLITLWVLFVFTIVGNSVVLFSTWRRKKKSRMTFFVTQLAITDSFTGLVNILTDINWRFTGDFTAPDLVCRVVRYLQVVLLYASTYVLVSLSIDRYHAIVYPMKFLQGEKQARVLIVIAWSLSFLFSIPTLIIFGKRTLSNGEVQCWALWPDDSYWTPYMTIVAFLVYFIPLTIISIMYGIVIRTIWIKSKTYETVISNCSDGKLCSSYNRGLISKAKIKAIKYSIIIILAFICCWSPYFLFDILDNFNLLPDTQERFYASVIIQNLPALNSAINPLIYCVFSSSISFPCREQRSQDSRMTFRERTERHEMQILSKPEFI",
  "assay": "Confirmation Concentration-Response Assay for Antagonists of the Neuropeptide S Receptor: Calcium Signal Transduction",
  "outline": "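CHO cells stably expressing human NPSR, loaded with calcium dye; compounds added, then stimulated with NPS (60 nM in stimulation reagent). Fluorescence (Ex 480, Em 520–560 nm) recorded kinetically on FDSS; AC50 from Hill fit.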",
  "note": "Results filed as inconclusive are left out. Entries that show only a call come without a potency. Activity calls are given as the source filed them. Calls come from the whole dose curve; as a rule, active = well fitted antagonist curve with a large enough effect in the main read-out, with a control signal flat; inconclusive = small, poorly fitted or top-dose-only effect; inactive = no such curve, though single readings can be large or run the other way.",
  "data": [
    {"smiles": "CCOC(=O)c1cnc(-n2nc(C)cc2C)nc1Nc1ccc(C)cc1", "values": [
      {"measurement": "Potency", "result": "inactive"}
    ]},
    {"smiles": "CCC(C)(C)NC(=O)Cc1ccc(C)cc1", "values": [
      {"measurement": "Potency", "result": "inactive"}
    ]},
    {"smiles": "NC(=S)N/N=C/c1ncc(C(F)(F)F)cc1Cl", "values": [
      {"measurement": "Potency", "result": "inactive"}
    ]},
    {"smiles": "CC1(C)Cc2c(c(N3CCOCC3)nc3sc4c(NCC5CCCO5)nnnc4c23)CS1", "note": "(stereo not drawn)", "values": [
      {"measurement": "Potency", "result": "inactive"}
    ]},
    {"smiles": "CCOC(=O)C1CCCN(c2ncnc3c2oc2ccccc23)C1", "note": "(stereo not drawn)", "values": [
      {"measurement": "Potency", "result": "12600 nM (active)"}
    ]},
    {"smiles": "O=[N+]([O-])c1cc2c(cc1/C=N/n1c(-c3ccccc3)n[nH]c1=S)OCO2", "values": [
      {"measurement": "Potency", "result": "inactive"}
    ]},
    {"smiles": "O=[N+]([O-])c1ccc(-c2nc(C(Cl)Cl)c3ccccc3n2)cc1", "values": [
      {"measurement": "Potency", "result": "inactive"}
    ]},
    {"smiles": "Cc1nn(C)cc1/C=N/NC(=S)Nc1ccccc1", "values": [
      {"measurement": "Potency", "result": "inactive"}
    ]},
    {"smiles": "COc1ccc(NC(=O)/C(Cl)=C(/Cl)S(=O)Cc2ccc(C)cc2)cn1", "note": "(stereo not drawn)", "values": [
      {"measurement": "Potency", "result": "2240 nM (active)"}
    ]},
    {"smiles": "O=C(Nc1nccs1)C1CCCN1S(=O)(=O)c1ccc(Cl)cc1", "note": "(stereo not drawn)", "values": [
      {"measurement": "Potency", "result": "inactive"}
    ]},
    {"smiles": "CCC(C)n1c(=O)c(C(=O)Nc2ccccc2S(N)(=O)=O)c(O)c2ccccc21", "note": "(stereo not drawn)", "values": [
      {"measurement": "Potency", "result": "inactive"}
    ]},
    {"smiles": "CCN(CC)S(=O)(=O)c1ccc2c(c1)nc(SC(C)C(N)=O)n2-c1ccc(OC)cc1", "note": "(stereo not drawn)", "values": [
      {"measurement": "Potency", "result": "inactive"}
    ]},
    {"smiles": "O=C1CC(NCc2ccncc2)C(=O)N1c1ccccc1", "note": "(stereo not drawn)", "values": [
      {"measurement": "Potency", "result": "inactive"}
    ]},
    {"smiles": "CN(Cc1cc(=O)[nH]c2ccccc12)C(=O)c1ccccc1", "values": [
      {"measurement": "Potency", "result": "inactive"}
    ]},
    {"smiles": "Cc1ccc(-n2ncc3c(NCc4ccc5c(c4)OCO5)ncnc32)c(C)c1", "values": [
      {"measurement": "Potency", "result": "inactive"}
    ]},
    {"smiles": "COc1ccc(OC)c(C2C(C(=O)Nc3nc4ccccc4s3)=C(C)NC3=C2C(=O)CCC3)c1", "note": "(stereo not drawn)", "values": [
      {"measurement": "Potency", "result": "2820 nM (active)"}
    ]},
    {"smiles": "CCC(Sc1ccc2nnc(-c3cccnc3)n2n1)C(=O)O", "note": "(stereo not drawn)", "values": [
      {"measurement": "Potency", "result": "inactive"}
    ]},
    {"smiles": "Cn1c(COc2ccccc2)nnc1SCc1cc(=O)[nH]c2ccccc12", "values": [
      {"measurement": "Potency", "result": "inactive"}
    ]},
    {"smiles": "CC1CCCCN1S(=O)(=O)c1ccc(C(=O)Nc2sccc2C(N)=O)cc1", "note": "(stereo not drawn)", "values": [
      {"measurement": "Potency", "result": "12600 nM (active)"}
    ]},
    {"smiles": "CCOC(=O)c1cnc(-n2nc(C)cc2C)nc1NC1CCCC1", "values": [
      {"measurement": "Potency", "result": "2820 nM (active)"}
    ]},
    {"smiles": "COc1cc(/C=C2\\SC(c3ccc(C)cc3)=NC2=O)cc(OC)c1O", "values": [
      {"measurement": "Potency", "result": "inactive"}
    ]},
    {"smiles": "Cc1ccc(/C=C2\\SC(=S)N(CC(=O)Nc3ncc(Cc4ccccc4Cl)s3)C2=O)cc1", "values": [
      {"measurement": "Potency", "result": "inactive"}
    ]},
    {"smiles": "CCOc1ccc(N2C(=O)CC(NCCc3ccncc3)C2=O)cc1", "note": "(stereo not drawn)", "values": [
      {"measurement": "Potency", "result": "inactive"}
    ]}
  ]
}
